Structures can show the parent of a compound that is named as a salt.
test system: thyroid hormone receptor (endogenous TRα and TRβ); set-up: species or system GH3-TRE-Luc (rat pituitary); GH3-TRE-Luc luciferase reporter, antagonist mode against 1 nM T3, loss of signal, qHTS; details: read-out: Average AC50 (uM) GH3-TRE-Antag, antagonist mode, 1 nM T3, no GH3 cytotoxicity hit

SMILES	AC50
Nc1ccc2c3c(cccc13)-c1ccccc1-2 [3-Aminofluoranthene]	40.9 µM
Cc1cccc(Nc2ccccc2)c1 [3-Methyl-N-phenylaniline]	45 µM
O=C1[C@H](CC[C@H](O)c2ccc(F)cc2)[C@@H](c2ccc(O)cc2)N1c1ccc(F)cc1 [Ezetimibe]	33.5 µM
CCCCc1c(C)nc(NCC)nc1OS(=O)(=O)N(C)C [Bupirimate]	> 90 µM
C=CCc1ccccc1OCC(O)CNC(C)C (stereo not drawn) [Alprenolol]	27.2 µM
CC(C)(C)c1ccccc1O [2-tert-Butylphenol]	84.6 µM
CCCCC[C@H](O)/C=C/[C@H]1[C@H](O)CC(=O)[C@@H]1C/C=C\CCCC(=O)O [Dinoprostone]	4.68 µM
c1ccc(CN(Cc2ccccc2)Cc2ccccc2)cc1 [Tribenzylamine]	90.8 µM
OCc1c[nH]c2ccccc12 [Indole-3-carbinol]	58.4 µM
CCC1(C2=NCCN2)Cc2ccccc2O1 (stereo not drawn) [Efaroxan]	45.2 µM
CN1CCC(OC(c2ccccc2)c2ccccc2)CC1 [Diphenylpyraline hydrochloride]	9 µM
c1ccc2c(c1)Cc1ccccc1-2 [Fluorene]	55.8 µM
C=CCOC(Cn1ccnc1)c1ccc(Cl)cc1Cl (stereo not drawn) [Imazalil sulfate]	28.4 µM
O=C(CCC1CCN(Cc2ccccc2)CC1)c1ccc2c(c1)NCCCC2 [Zanapezil fumerate]	12.4 µM
CCCCCCCCCCCC(=O)OCC(O)CO (stereo not drawn) [1-Monolaurin]	47.2 µM
CCC(C)(C)C(=O)OC1=C(c2ccc(Cl)cc2Cl)C(=O)OC12CCCCC2 [Spirodiclofen]	51.5 µM
CC(=O)C1(C)CC2=C(CCCC2(C)C)CC1C (stereo not drawn) [Isocyclemone E]	87.5 µM
C[C@]12CCC(=O)C=C1CC[C@@H]1[C@@H]2CC[C@@]2(C)[C@H]1CC[C@]2(O)C(=O)CO [Cortodoxone]	21.8 µM
COc1cc(NC(=O)CC(C)=O)c(OC)cc1Cl [4'-Chloro-2',5'-dimethoxyacetoacetanilide]	> 90 µM
O=C(O)c1nn(Cc2ccc(Cl)cc2Cl)c2ccccc12 [Lonidamine]	> 50 µM
CC(=O)Nc1ccn(C2COC(COC(=O)c3ccccc3)O2)c(=O)n1 (stereo not drawn) [{4-[4-(Acetylamino)-2-oxopyrimidin-1(2H)-yl]-1,3-dioxolan-2-yl}methyl benzoate]	11.4 µM
Cc1cc(CC(=O)O)c(C)n1-c1ccc(Cl)cc1 [Clopirac]	38.5 µM
CC(=O)[C@H]1CC[C@H]2[C@@H]3C=CC4=CC(=O)CC[C@@]4(C)[C@@H]3CC[C@]12C [Dydrogesterone]	9.99 µM
Cn1c(CCCC(=O)O)nc2cc(N(CCCl)CCCl)ccc21 [Bendamustine]	28 µM

— publication PMC6792352, “Limited Chemical Structural Diversity Found to Modulate Thyroid Hormone Receptor in the Tox21 Chemical Library” (Environmental Health Perspectives, 2019)
